Hit rate of the full screen: of about 340,000 compounds, about 12,000 (3.5%) were called active. Entries that show only a call come without a potency. Not shown: some 18% with an inconclusive outcome. For the sample, actives were picked, then their nearest neighbours and some compounds at random. A number with no mark means an inactive call. The call rests on the fitted dose curve; in most records, active means well fitted inhibition curve with a large enough effect; inconclusive means small, poorly fitted or top-dose-only effect, or another doubt; inactive means no such curve, though single readings can be large or run the other way.

The assay in a line: qHTS Assay for Inhibitors of Hepatitis C Virus (HCV). The note with it: Huh7.5.1 HCVcc-Cre infection, luciferase reporter, 44 h; series mostly up to 41.8 µM. The source says: Hepatitis C virus (HCV) infects about 200 million people in the world. Many infected people progress to chronic liver disease including cirrhosis with a risk of developing liver cancer. To date, there is no effective vaccine for hepatitis C. Current therapy based on interferon is only effective in about half of the patients and is associated with significant adverse effects. The fraction of people with HCV who can complete a successful treatment is estimated to be no more than 10 percent. Recent development of direct-acting antivirals against HCV, such as protease and polymerase inhibitors, is promising but still requires combination with peginterferon and ribavirin for maximal efficacy. In addition, these agents are associated with high rate of resistance and many have significant side effects. Due to the lack of a culture system for infectious HCV, the search for new HCV drugs has been greatly hampered. […] High-throughput screening (HTS) with an infectious HCV system would cover the complete spectrum of potentially druggable targets in all stages of HCV lifecycle, and would have more biological relevance than other cell-based assays. Moreover, targeting several key processes in the viral life cycle may not only increase antiviral efficacy; more importantly, it may also reduce the capacity of the virus to develop resistance to the compound. The goal of this project is to identify novel HCV inhibitors as new therapies for hepatitis C, using a highly sensitive and specific assay platform which is based on a HCV infectious cell culture system established in the laboratory and adapted for high-throughput HCV drug screen. NIH Chemical Genomics Center [NCGC] NIH Molecular Libraries Probe Centers Network [MLPCN] MLPCN Grant: MH095511 Assay Submitter (PI): Jake Liang, NIDDK
The assay will start with plating 1,000 cells/well in 3 µL volume and culture for 4 h. Then 23 nL of compounds from the library collection will be added to each well, followed by adding 2.5 µL of HCVcc-Cre virus (~ 0.5 moi) and further cultured for 44 h before the luciferase assay. A volume of 4.5 µL luciferase substrates will be added to each well and the plates will be incubated at room temperature for 15 min. and then read for 15 sec. for the luciferase activity
On the technique in general: qHTS replaces the single test concentration by a dilution series.
With `CCOC(=O)[C@H]1[C@H]2COc3ccc(Br)cc3[C@@H]2N2C(=O)CN(C)C(=O)[C@@]12C`, the Potency entry was “inactive”.

For `Cc1ccc(Br)c(NS(=O)(=O)c2cccc(C(=O)N3CCNC(=O)C3)c2)c1`, the Potency entry is “inactive”.

Turning to `c1ccc(Nc2nc(-c3ccncc3)cs2)nc1`, the Potency was 11.2 µM (active).

With `CCn1c(NCCc2ccc(OC)c(OC)c2)nc2c1c(=O)n(C)c(=O)n2C`, the Potency is 11.2 µM (active).

In the case of `COc1ccc(-c2csc(NC(=O)COC(=O)c3ccc(Br)o3)n2)cc1`, the Potency result is “inactive”.

Turning to `COc1ccc(/C=C/C2=CC(C)(C)NC(=S)N2)c(OC)c1`, the Potency is 14.1 µM (active).

For `CCc1ccccc1NC1c2ccccc2C(=O)N1c1cccnc1` (stereo unspecified), the Potency result is “inactive”.

`CCC(=O)N(CCc1ccccc1)Cc1cc2cc(C)ccc2[nH]c1=O`: the Potency result was “inactive”.

With `O=C(COC(=O)CNS(=O)(=O)c1ccc(F)c(F)c1F)NC1CCCC1`, the Potency entry is “inactive”.

Turning to `COc1cc(/C=N/NC(=O)c2cc(-c3ccccc3C)nc3ccccc23)cc(OC)c1O`, the Potency result is “inactive”.

Consider `CCN(CC)C(=O)c1nc[nH]c1C(=O)N(C)Cc1ccccc1`, for which the Potency entry was “inactive”.

As for `COc1cccc(-n2c(SCC(=O)NC3CCS(=O)(=O)C3)nc3ccccc3c2=O)c1` (stereo unspecified), the Potency entry was “inactive”.

Regarding `C=CC[C@H](CC(=O)OC(C)(C)C)C(=O)OC[C@H]1CCCN1C(=O)[C@H](CC=C)CC(=O)N(CCO)Cc1ccccc1`, the Potency result is “inactive”.

In the case of `NC(=O)c1ccc(N2CCCC2)nc1`, the Potency result was “inactive”.

Take `CCC(=O)N1c2ccc(S(=O)(=O)NCc3ccco3)cc2CC1C` (stereo unspecified): the Potency entry was “inactive”.

On to `Cc1ccc(OCC(O)CN2CCN(CC(O)COc3ccc(C)cc3Cl)CC2)c(Cl)c1` (stereo unspecified), for which the Potency was 25.1 µM (active).

Regarding `CN(C)C1=NC[C@H](Cc2ccccc2)N1CCc1ccc(F)cc1`, the Potency entry is “inactive”.

Turning to `CC(NC(=O)COC(=O)CCC(=O)c1ccc(Cl)cc1)c1ccccc1` (stereo unspecified), the Potency entry was “inactive”.

`CC(C)c1ccc(C=NNc2ccc([N+](=O)[O-])cn2)cc1`: the Potency entry is “inactive”.

For `CC(OC(=O)c1ccc([N+](=O)[O-])cc1)C(=O)NCC1CCCCC1` (stereo unspecified), the Potency result was “inactive”.

Take `O=C(CCNC(=O)c1ccc(Cl)cc1)NC1CCCc2ccccc21` (stereo unspecified): the Potency entry was “inactive”.

`CC(=O)c1c(C)oc2ccc(NS(=O)(=O)c3ccccc3)cc12`: the Potency result was “inactive”.

Turning to `CCOc1ccc(S(=O)(=O)NCCC(=O)NCC2CCCO2)cc1` (stereo unspecified), the Potency entry is “inactive”.

Take `C[C@H](CO)N1C[C@H](C)[C@@H](CN(C)S(=O)(=O)c2ccc(F)cc2)Oc2ccc(NC(=O)CCC(F)(F)F)cc2C1=O`: the Potency entry was “inactive”.

For the molecule `CCCc1cc(=O)[nH]c(SCC(=O)Nc2ccc(S(=O)(=O)N3CCCC3)cc2)n1`, the Potency entry is “inactive”.

As to `C[C@@H]1CN([C@@H](C)CO)C(=O)c2cccc(NS(=O)(=O)c3ccc(F)cc3)c2O[C@H]1CN(C)C(=O)NC1CCCCC1`, the Potency result was “inactive”.

On to `O=C(CCNC(=O)c1ccc(Br)cc1)Nc1cccc(S(=O)(=O)N2CCCCC2)c1`, for which the Potency result was “inactive”.

In the case of `CCCNS(=O)(=O)c1ccc(CCC(=O)N2CCCC2)cc1`, the Potency result was “inactive”.

As to `COc1cccc(CNc2nc(C(F)(F)F)nc3ccccc23)c1`, the Potency is 5.62 µM (active).

For `COc1ccc(OC)c(S(=O)(=O)Nc2ccccc2F)c1`, the Potency entry was “inactive”.

With `COc1ccc(CCNc2nc(C)cc(C)n2)cc1OC`, the Potency entry was “inactive”.

Consider `CN(c1ccccc1)S(=O)(=O)c1cc(C(=O)N2CCN(c3ncccn3)CC2)ccc1Cl`, for which the Potency entry was “inactive”.

Take `Nc1cc2c(cc1Br)-c1ccc(F)cc1C2=O`: the Potency was 12.6 µM (active).

As for `CC(C)C[C@H]1CN([C@@H](CC(C)C)CN2CCC[C@@H]2CN2C(=O)C(=O)NC[C@@H]2Cc2ccccc2)C(=O)C(=O)N1CCc1ccccc1`, the Potency entry was “inactive”.

In the case of `CC[C@]12c3[nH]c4cc(CCC(=O)N(C)C)ccc4c3CCN1C(=O)[C@@H](CC(=O)NCCCN(C)C)C[C@@H]2C(=O)N1CCN(C(=O)c2ccco2)CC1`, the Potency entry was “inactive”.

In the case of `O=C(COC(=O)c1ccc(O)cc1O)NC(=O)c1ccccc1`, the Potency entry was “inactive”.

For the molecule `COc1ccc(C(=O)N(C)Cc2ccc(OC)c(OC)c2OC)cc1S(=O)(=O)N1CCOCC1`, the Potency entry was “inactive”.

For `CCN(CC)S(=O)(=O)c1ccc2nc(COC(=O)c3n[nH]c4ccccc34)[nH]c2c1`, the Potency is 12.6 µM (active).

As for `CNS(=O)(=O)c1ccc(C(=O)NCC(=O)NCCc2ccc3c(c2)OCCO3)cc1`, the Potency result is “inactive”.

`CCCCn1c(N)c(N(CC(C)C)C(=O)c2cnc(C)cn2)c(=O)[nH]c1=O`: the Potency result is “inactive”.

For `CC(=O)N1CCCc2cc(S(=O)(=O)CCC(=O)N3CCN(c4ccccc4)CC3)ccc21`, the Potency entry was “inactive”.

`Cc1ccc(C(c2nnnn2C(C)(C)C)N2CCc3ccccc3C2)cc1` (stereo unspecified): the Potency result is “inactive”.

In the case of `N#Cc1ccc(CN2CCN(CC(=O)Nc3ccccc3C(=O)NC3CC3)CC2)cc1`, the Potency result is “inactive”.

For the molecule `CC(C)CCNc1nc(N2CCCC2)c2c(c1C#N)CCN(C)C2`, the Potency is 12.6 µM (active).

Take `O=C(Nc1ccc2ccccc2c1[N+](=O)[O-])c1ccccc1`: the Potency result was “inactive”.

On to `CC(=O)c1c(C)oc2ccc(NS(=O)(=O)c3ccc(C(=O)O)cc3)cc12`, for which the Potency entry is “inactive”.

On to `CCN1CCC(O)(/C=C/c2ccc(C)cc2)C(C(=O)/C=C/c2ccc(C)cc2)C1` (stereo unspecified), for which the Potency was 14.1 µM (active).

Turning to `COc1ccccc1C(c1nnnn1C(C)(C)C)N1CCN(Cc2ccccc2)CC1` (stereo unspecified), the Potency entry is “inactive”.

For the molecule `CCN1CCN(CCNC(=O)c2ccc3c(c2)NC(=O)/C(=C\c2ccc(OC)c(OC)c2)S3)CC1`, the Potency was 31.6 µM (active).

As for `CCc1nc(NCCO)c(C#N)c2c1CCCC2`, the Potency result is “inactive”.

In the case of `COc1ccccc1C(=O)Nc1ccc(Nc2ccccc2)cc1`, the Potency result is “inactive”.

Turning to `CC(=O)N1c2ccc(S(=O)(=O)N3CCC(C(=O)NC4CCCC(C)C4C)CC3)cc2CC1C` (stereo unspecified), the Potency result is “inactive”.

Consider `Cn1nc(C(F)(F)F)c(C(=O)Nc2cccc(C(F)(F)F)c2)c1SCc1ccc(Cl)cc1`, for which the Potency was 10 µM (active).

`NC(=O)C1(N2CCCC2)CCN(Cc2ccccc2)CC1`: the Potency result was “inactive”.

Take `Cc1nn(Cc2ccccc2)c(C)c1C(=O)N1CCN(CC(=O)Nc2ccccc2Cl)CC1`: the Potency result is “inactive”.

Regarding `Cc1ccc(C(=O)NNC(=O)OC(C)(C)C)c(Cl)c1`, the Potency entry is “inactive”.

As for `O=C(CCCOc1ccccc1)NNC(=O)c1ccc(Cl)cc1`, the Potency result is “inactive”.

As to `CC1CCc2sc3nc(N4CCN(CCO)CC4)n4ncnc4c3c2C1` (stereo unspecified), the Potency was 20 µM (active).

For `CC(C)(C)OC(=O)C[C@@H]1C/C=C\C[C@@H](CC(=O)N[C@H](CO)Cc2ccccc2)C(=O)NCCOC1=O`, the Potency result is “inactive”.

In the case of `CCn1nc(C(=O)Nc2ccc(N3CCOCC3)cc2)c2ccccc2c1=O`, the Potency result was “inactive”.

With `CCOc1ccc(S(=O)(=O)N2CCN(C(=S)NCC3CCCO3)CC2)cc1` (stereo unspecified), the activity change, negative = inhibition was -4.09% [at 8.37 µM].

With `Cc1cccc2nc(CSc3nc4[nH]ncc4c(=O)n3-c3cccc(Cl)c3)cc(=O)n12`, the activity change, negative = inhibition was -0.622% [at 0.335 µM].

Regarding `Clc1ncn(CCOc2ccccc2)c1Cl`, the Potency result is “inactive”.

Regarding `COC(=O)CCc1sc(Nc2ccc(Br)cc2)nc1-c1ccc(OC)cc1`, the Potency result was “inactive”.

Consider `Cc1ccc(NC(=O)C2CC(=O)N(c3ccc4c(c3)OCCO4)C2)cc1S(=O)(=O)N1CCCCCC1` (stereo unspecified), for which the Potency was 10 µM (active).

Take `N#Cc1c(-c2ccccc2)c(-c2ccccc2)n[nH]c1=O`: the Potency result was “inactive”.

For `N#Cc1c2c(c(-c3ccccc3)[nH]c1=O)CCCC2`, the Potency entry is “inactive”.

Turning to `COc1cccc(CC(=O)Nc2ccc(-c3csc(C)n3)cc2)c1`, the Potency result was “inactive”.

Turning to `CCCCOc1ccc(C(=O)NCC(=O)OCC(=O)c2c(N)n(C)c(=O)n(C)c2=O)cc1`, the Potency result was “inactive”.

Consider `Cc1ccc(SCC(=O)c2cc(C)c(OC(=S)N(C)C)c(C)c2)cc1`, for which the Potency was 11.2 µM (active).

Take `CCOC(=O)c1sc(=S)n2c1[nH]c(=O)c1ccc(C(=O)OC)cc12`: the Potency entry is “inactive”.

Source of the values: PubChem BioAssay AID651820 (National Center for Advancing Translational Sciences (NCATS), 2012).
